The source of these data is the supplement of paper PMC8540655.

Structures are written as SMILES.

In this assay the test system is Aedes aegypti larvae. The experiment in a line: larval motility relative to same well at 0 h (fraction); higher = more motile (less active compound), active = 0.4 or less. Particulars: 10 µM; 24 h. The method in brief:
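Aedes aegypti larvae, hatched in pond salt solution with yeast at 25 °C and collected after 18–24 h, were dispensed at about 10 per well (100 µL) in 96-well plates. Compounds were tested at 10 µM, 1% v/v DMSO, with solvent and larvicide control wells on each plate. INVAPP movies (200 frames, 100 ms intervals) were recorded at 0, 2 and 24 h. Relative motility is each well's score divided by its 0 h score, median of three independent larval batches.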
On to `CC(C)c1ccc(COc2cccc(-c3cc(S(C)=O)c(C#N)c(=O)[nH]3)c2)cc1` (stereo not given), for which the larval motility was 0.447 (inactive). Take `Cc1c(OCC(F)(F)F)ccnc1CS(=O)c1nc2ccccc2[nH]1` (stereo not given): the larval motility was 1.38 (inactive). As for `O=C(Nc1ccccc1)N(Cc1cc(Br)ccc1O)c1ccc(F)cc1`, the larval motility is 1.02 (inactive). In the case of `Cc1ncc([N+](=O)[O-])n1CC(O)CN1CCOCC1` (stereo not given), the larval motility was 0.789 (inactive). On to `O=C(NO)C1(CS(=O)(=O)c2ccc(Oc3ccc(Cl)cc3)cc2)CCOCC1`, for which the larval motility was 1.04 (inactive). Consider `CC(C)CCN1C(=O)C(C2=NS(=O)(=O)c3cc(NS(C)(=O)=O)ccc3N2)=C(O)[C@@H]2[C@H]3CC[C@H](C3)[C@@H]21`, for which the larval motility is 0.888 (inactive). On to `Cc1cccc(C)c1C(=O)Nc1nc(-c2ccccn2)cc2ccccc12`, for which the larval motility is 1.01 (inactive).

`O=S(=O)(NCB(O)O)c1cc2c(Cl)ccc(Cl)c2s1`: the larval motility is 0.742 (inactive). In the case of `CCC(CC)[C@H](NC(C)=O)[C@@H]1[C@H](O)[C@@H](C(=O)O)C[C@H]1NC(=N)N`, the larval motility is 1.91 (inactive).

Consider `CN1CCN(Cc2ccc(-c3cnc4[nH]cc(-c5ccc6[nH]ccc6c5)c4c3)cc2)CC1`, for which the larval motility was 0.967 (inactive).

`CCc1cc(CCCOc2c(C)cc(-c3noc(C(F)(F)F)n3)cc2C)on1`: the larval motility was 0.658 (inactive). With `CC(=N)N1CC[C@H](SC2=C(C(=O)O)N3C(=O)[C@@H]([C@@H](C)O)[C@H]3C2)C1`, the larval motility is 0.809 (inactive).

Consider `CC(C)(C)NC(=O)[C@@H]1CN(Cc2cnc3occc3c2)CCN1C[C@@H](O)C[C@@H](Cc1ccccc1)C(=O)N[C@H]1c2ccccc2C[C@H]1O`, for which the larval motility was 0.932 (inactive). With `COC(=O)Nc1nc2c(C)cccc2[nH]1`, the larval motility is 0.778 (inactive). Take `CC(C)Nc1nc2cc(Cl)c(Cl)cc2n1[C@H]1O[C@@H](CO)[C@H](O)[C@@H]1O`: the larval motility was 0.602 (inactive). The figure for `CCC[C@@H]1C[C@@H](C(=O)N[C@@H]([C@H]2O[C@H](SC)[C@H](O)[C@@H](O)[C@H]2O)[C@H](C)Cl)N(C)C1` is 0.885 (inactive); for `COC(=O)Nc1nc2cc(Sc3ccccc3)ccc2[nH]1` it is 0.306 (active); for `Cc1ccc(N2CCC(CCOc3ccc(S(C)(=O)=O)cc3)CC2)nn1` it is 0.683 (inactive).

`Nc1nc(NC2Cc3ccc(F)cc3C2)nc(N2CCCCC2)n1` (stereo not given): the larval motility was 0.628 (inactive). `CCNC(=O)Nc1cc2c(-c3ccnc(C)c3)ccc(CNC(=O)OC)c2cn1`: the larval motility is 0.931 (inactive). As to `CCCCCCCCCN1C[C@@H](O)[C@H](O)[C@@H](O)[C@@H]1CO`, the larval motility was 1.3 (inactive). For `O=C(/C=C\n1cnc(-c2cc(C(F)(F)F)cc(C(F)(F)F)c2)n1)NNc1ccccn1`, the larval motility is 1.17 (inactive). In the case of `COc1cccc(N2CCN(C3=Nc4c(F)cccc4[C@H](CC(=O)O)N3c3cc(C(F)(F)F)ccc3OC)CC2)c1`, the larval motility was 1.01 (inactive). For the molecule `CCN(CC)CCCC(C)Nc1ccnc2cc(Cl)ccc12` (stereo not given), the larval motility is 0.484 (inactive).

`CC(=O)N1CCN(c2ccc(OCC3COC(Cn4ccnc4)(c4ccc(Cl)cc4Cl)O3)cc2)CC1` (stereo not given): the larval motility is 1.14 (inactive). Regarding `CCc1cc(CCC(=O)Nc2ccccc2O)c(=O)[nH]c1C`, the larval motility was 0.991 (inactive).

Take `Cc1ncc([N+](=O)[O-])n1CC(C)O` (stereo not given): the larval motility is 1.55 (inactive).

Regarding `Cc1[nH]c2ccccc2c1CCNCc1ccc(/C=C/C(=O)NO)cc1`, the larval motility is 1.18 (inactive). Regarding `O=C(Nc1ccc(Cl)c(C(F)(F)F)c1)C(CCCl)C(=O)Nc1ccc(Cl)c(C(F)(F)F)c1`, the larval motility was 0.397 (active).

`O=C(c1nc2c(C(F)(F)F)cc(C3CC3)cn2c1Cl)N1CCN([C@H]2CC[C@H](O)CC2)C(=O)C1`: the larval motility is 0.894 (inactive). As for `O=C(NC(=O)N1CCCc2ccccc21)c1cccc(Cl)c1`, the larval motility was 1.04 (inactive). For `Cc1c(N)cccc1Cn1ccc(OCCc2cccs2)cc1=O`, the larval motility was 0.875 (inactive). As to `CC(C)=CCC/C(C)=C/CNCCNC1C2CC3CC(C2)CC1C3` (stereo not given), the larval motility is 0.924 (inactive). As to `Cc1ccc(NC(=O)c2cc(Cl)ccc2O)cc1`, the larval motility was 0.616 (inactive). As for `C=C(C)n1c(=O)n(Cc2ccccc2C)c2ccccc21`, the larval motility is 0.851 (inactive). Regarding `OCCCCn1cnc2c(O)nc(NCc3ccc(Cl)c(Cl)c3)nc21`, the larval motility is 0.79 (inactive).

With `CC(=O)N1c2ccccc2NC2=C(C(=O)CC(C)(C)C2)C1c1ccc(OCc2ccccc2)cc1` (stereo not given), the larval motility was 1.55 (inactive).

For `CC[C@H](NC(=O)[C@H](C)NC)C(=O)N1C[C@@H](O)C[C@H]1Cc1c(-c2[nH]c3cc(F)ccc3c2C[C@@H]2C[C@H](O)CN2C(=O)[C@H](CC)NC(=O)[C@H](C)NC)[nH]c2cc(F)ccc12`, the larval motility was 0.89 (inactive). As to `CCCCc1ccc(S(=O)(=O)Nc2cc(C)on2)cc1`, the larval motility was 0.633 (inactive). The figure for `Nc1nnc(-c2ccc(Cl)cc2)s1` is 0.877 (inactive).
